The values that follow come from the supplement of paper PMC13380429.

Experiment [1] concerns Vero E6 infected with SARS-CoV-2. As to the kind of experiment: morphology score (similarity to uninfected cells); higher = more like uninfected cells. Particulars: 24 h.
The test system is the same in experiment [2]. Description: SARS-CoV-2 infection rate relative to infected DMSO; higher = more infection, active = 60 or less. The note with it: 24 h.

Regarding `CCOC(=O)c1c(C)n(C)c2ccc(O)cc12` [mecarbinate] (10 µM), in experiment [1], the morphology score was found to be 0.132. Also, in experiment [2], the SARS-CoV-2 infection rate was 112% (inactive).
Taken in the same sequence, the figures for `O=c1[nH]c2ccccc2n1C1CCN(CCCC(c2ccc(F)cc2)c2ccc(F)cc2)CC1` [pimozide] (10 µM) were 0.48 and 66.5% (inactive).
Molecule `CC(C)(C)NCC(O)COc1cc(Cl)ccc1Cl` (centres undefined) [cloranolol] (10 µM) displayed a morphology score in experiment [1] of -0.0735. In addition, the SARS-CoV-2 infection rate in experiment [2] was 100% (inactive).
Taken in the same sequence, the figures for `OC(CCN1CCCCC1)(c1ccccc1)C1CCCCC1` (centres undefined) [trihexyphenidyl] (10 µM) were 0.167 and 92% (inactive).
Taken in the same sequence, the figures for `Nc1ncnc2c1ncn2[C@@H]1O[C@@H]2COP(=O)(O)O[C@H]2[C@H]1O` [cyclic-AMP] (10 µM) were 0.255 and 86.5% (inactive).
`Cc1ccccc1OCC(O)CO` (centres undefined) [mephenesin] (10 µM) showed a morphology score in experiment [1] of 0.141. Moreover, the SARS-CoV-2 infection rate in experiment [2] was 99.5% (inactive).
Taken in the same sequence, the figures for `Cc1cc(=O)n(-c2ccccc2)[nH]1` [N-demethylantipyrine] (10 µM) were 0.121 and 101% (inactive).
Regarding `Nc1ncnc2c1ncn2[C@@H]1O[C@H](COP(=O)(O)OP(=O)(O)OP(=O)(O)O)[C@@H](O)[C@H]1O` (10 µM), the morphology score in experiment [1] was -0.0072. In addition, the SARS-CoV-2 infection rate in experiment [2] was 99.5% (inactive).
For `Cc1cc(-n2c(=O)[nH]c(=O)n(C)c2=O)ccc1Oc1ccc(SC(F)(F)F)cc1` [toltrazuril] (10 µM) the same measures were 0.184 and 107% (inactive).
Regarding `O=C1COc2nccc(-c3ccccc3F)c2CN1Cc1cc(C(F)(F)F)cc(C(F)(F)F)c1` (10 µM), in experiment [1], the morphology score is -0.194. Besides, the SARS-CoV-2 infection rate in experiment [2] was 108% (inactive).
Regarding `CNC(=O)c1cc(Oc2ccc(NC(=O)Nc3ccc(Cl)c(C(F)(F)F)c3)cc2)ccn1` [sorafenib] (0.833333 µM), the morphology score in experiment [1] was -0.246. For the same molecule, the SARS-CoV-2 infection rate in experiment [2] is 118% (inactive).
`COc1cc2ncc(-c3ccccc3)nc2cc1OC` [tyrphostin-AG-1296] (10 µM): the morphology score in experiment [1] was 0.195. The SARS-CoV-2 infection rate in experiment [2] is 108% (inactive).
For `Cn1ccc2cc3c(cc21)CCN3C(=O)Nc1cccnc1` (10 µM) the same measures were 0.204 and 99% (inactive).
Molecule `CCCC(C)C1(CC)C(=O)NC(=O)NC1=O` (centres undefined) [pentobarbital] (10 µM) gave a morphology score in experiment [1] of 0.0334. Besides, in experiment [2], the SARS-CoV-2 infection rate was 100% (inactive).
Taken in the same sequence, the figures for `COc1cc(C[C@@H]2NCCc3cc(O)c(O)cc32)cc(OC)c1OC` [trimethoquinol] (10 µM) were 0.0323 and 99.5% (inactive).
For `C#C[C@]1(O)CC[C@H]2[C@@H]3CCC4=CC(=O)CCC4=C3C=C[C@@]21CC` [gestrinone] (10 µM) the same measures were 0.0853 and 103% (inactive).
The molecule `CN1CC(=O)NC1=N` [creatinine] (10 µM) displayed a morphology score in experiment [1] of 0.0578. Further, the SARS-CoV-2 infection rate in experiment [2] was 99.5% (inactive).
For the molecule `CC(N)Cc1ccc(O)cc1` (centres undefined) [hydroxyamphetamine] (10 µM), in experiment [1], the morphology score is -0.0633. Besides, the SARS-CoV-2 infection rate in experiment [2] was 104% (inactive).
For `CCc1nn(CCO)c(CC)c1Oc1cc(C#N)cc(C#N)c1` [lersivirine] (10 µM) the same measures were 0.162 and 97% (inactive).
For `C#C[C@]1(O)CC[C@H]2[C@@H]3CCC4=CC(=O)CC[C@@H]4[C@H]3CC[C@@]21C` [Norethindrone (Norethisterone)] (10 µM) the same measures were -0.0201 and 112% (inactive).
Taken in the same sequence, the figures for `COc1ccc(NS(=O)(=O)c2ccc(/N=N/c3ccc(O)c(C(=O)O)c3)cc2)nn1` [salazodine] (10 µM) were 0.0596 and 113% (inactive).
In experiment [1], `CC(C)(C)NS(=O)(=O)c1cncc(-c2cc(F)c3nc(N)nn3c2)c1` (10 µM) had a morphology score of 0.0263. For the same molecule, in experiment [2], the SARS-CoV-2 infection rate was 104% (inactive).
Taken in the same sequence, the figures for `CC[N+](CC)(CC)CC(=O)Nc1c(C)cccc1C` (10 µM) were 0.0409 and 104% (inactive).
With `O=C1NCN(c2ccccc2)C12CCN(CC1COc3ccccc3O1)CC2` (centres undefined) [spiroxatrine] (10 µM), the morphology score in experiment [1] was -0.179. In addition, the SARS-CoV-2 infection rate in experiment [2] was 114% (inactive).
As to `CC(C)[C@H](CO)Nc1nc(Nc2cc(N)cc(Cl)c2)c2ncn(C(C)C)c2n1` [aminopurvalanol-a] (0.833333 µM), in experiment [1], the morphology score is -0.224. The SARS-CoV-2 infection rate in experiment [2] is 108% (inactive).
`Nc1ccc(S(=O)(=O)Nc2ccccn2)cc1` [sulfapyridine] (10 µM) showed a morphology score in experiment [1] of 0.0798. For the same molecule, the SARS-CoV-2 infection rate in experiment [2] was 102% (inactive).
Taken in the same sequence, the figures for `COc1ccc2c(c1)c(CC(=O)N1CCOCC1)c(C)n2C(=O)c1ccc(Cl)cc1` (10 µM) were 0.131 and 112% (inactive).
For `COc1c(C)cnc(Cn2cc(C#CCC(C)(C)O)c3c(Cl)nc(N)nc32)c1C` (10 µM) the same measures were 0.181 and 110% (inactive).
In turn, `CSCC1CN(/N=C/c2ccc([N+](=O)[O-])o2)C(=O)O1` (centres undefined) [inimur] (10 µM) returned a morphology score in experiment [1] of 0.187. In addition, in experiment [2], the SARS-CoV-2 infection rate was 92% (inactive).
On to `O=C(NC1CCOCC1)c1ccc(-c2cc(-c3c[nH]nc3-c3ccccn3)ccn2)cc1` (10 µM), for which, in experiment [1], the morphology score is -0.0411. Besides, in experiment [2], the SARS-CoV-2 infection rate was 114% (inactive).
Taken in the same sequence, the figures for `CCCCc1ncc(/C=C(\Cc2cccs2)C(=O)O)n1Cc1ccc(C(=O)O)cc1` [eprosartan] (10 µM) were 0.0906 and 106% (inactive).
Taken in the same sequence, the figures for `COc1ccc2cc(-c3cc(-c4cc(Cl)cc(Cl)c4)nn3[C@@H](C)c3ccc(C(=O)NCCC(=O)O)cc3)ccc2c1` (10 µM) were 0.164 and 106% (inactive).
As for `COc1c(O[C@@H]2O[C@H](CO)[C@@H](O)[C@H](O)[C@H]2O)cc2c(c1OC)-c1ccc(SC)c(=O)cc1[C@@H](NC(C)=O)CC2` [thiocolchicoside] (10 µM), the morphology score in experiment [1] was -0.00288. The SARS-CoV-2 infection rate in experiment [2] is 114% (inactive).
As to `N#Cc1ccc(N2N=C3c4ccc(C(=O)O)cc4CC[C@@H]3[C@@H]2C2CCCC2)cc1Cl` (10 µM), the morphology score in experiment [1] is -0.174. In addition, the SARS-CoV-2 infection rate in experiment [2] was 108% (inactive).
Taken in the same sequence, the figures for `CNC(=O)Oc1ccccc1OC(C)C` [propoxur] (10 µM) were -0.276 and 118% (inactive).
For `CN1CCc2nc(C(=O)N[C@@H]3C[C@@H](C(=O)N(C)C)CC[C@@H]3NC(=O)C(=O)Nc3ccc(Cl)cn3)sc2C1` [edoxaban] (10 µM) the same measures were 0.0662 and 94.5% (inactive).
`NCC1(CC(=O)O)CCCCC1` [gabapentin] (10 µM) registered a morphology score in experiment [1] of -0.108. In addition, the SARS-CoV-2 infection rate in experiment [2] is 109% (inactive).
For `CC(C)c1cc(C(=O)N2Cc3ccc(CN4CCN(C)CC4)cc3C2)c(O)cc1O` (10 µM) the same measures were 0.185 and 118% (inactive).
For `CC1Cc2ccccc2N1NC(=O)c1ccc(Cl)c(S(N)(=O)=O)c1` (centres undefined) [indapamide] (10 µM) the same measures were 0.0243 and 112% (inactive).
In turn, `CC(=O)N1CCC(C(=O)N(CCCN2CCC(Cc3ccc(C(N)=O)cc3)CC2)c2ccc(C)c(Cl)c2)CC1` (10 µM) had a morphology score in experiment [1] of 0.0284. Also, the SARS-CoV-2 infection rate in experiment [2] is 107% (inactive).
`O=C1Nc2ccccc2C2(CCN(CCc3ccc(C(F)(F)F)cc3)CC2)O1` (10 µM) registered a morphology score in experiment [1] of -0.158. Also, the SARS-CoV-2 infection rate in experiment [2] is 106% (inactive).
The molecule `O=C(O)c1cc2cccc([N+](=O)[O-])c2[nH]1` (10 µM) registered a morphology score in experiment [1] of -0.0876. Also, the SARS-CoV-2 infection rate in experiment [2] was 100% (inactive).
On to `Cc1c(-c2ccccc2)oc2c(C(=O)OCCN3CCCCC3)cccc2c1=O` [flavoxate] (10 µM), for which, in experiment [1], the morphology score came out at 0.4. Besides, in experiment [2], the SARS-CoV-2 infection rate is 88% (inactive).
For `O=C(O)COc1cccc(-c2ocnc2-c2nc(-c3ccccc3)c(-c3ccccc3)o2)c1` (10 µM), the morphology score in experiment [1] stood at 0.194. Besides, the SARS-CoV-2 infection rate in experiment [2] was 102% (inactive).
The molecule `CCNC1=Nc2ccc(Cl)cc2C(C)(c2ccccc2)O1` (centres undefined) [etifoxine] (10 µM) returned a morphology score in experiment [1] of 0.159. The SARS-CoV-2 infection rate in experiment [2] is 106% (inactive).
Taken in the same sequence, the figures for `NC[C@H]1O[C@H](O[C@H]2[C@H](O)[C@@H](O[C@H]3O[C@H](CO)[C@@H](O)[C@H](N)[C@H]3O)[C@H](N)C[C@@H]2N)[C@H](N)C[C@@H]1O` [tobramycin] (10 µM) were 0.095 and 113% (inactive).
For `O=C(O)C1(C(=O)O)CCC1.[NH2-].[NH2-].[Pt+2]` [carboplatin] (10 µM), in experiment [1], the morphology score is -0.0106. For the same molecule, the SARS-CoV-2 infection rate in experiment [2] is 102% (inactive).
Taken in the same sequence, the figures for `COC(=O)c1cc(OC)c2c(c1-c1c(C(=O)OC)cc(OC)c3c1OCO3)OCO2` [bifendate] (10 µM) were 0.0714 and 108% (inactive).
`Cn1ncc(Cl)c1-c1cc(C(=O)N[C@H](CN)Cc2cccc(F)c2)sc1Cl` (10 µM): in experiment [1], the morphology score worked out at 0.197. The SARS-CoV-2 infection rate in experiment [2] was 107% (inactive).
For `CCOCc1nc2c(N)nc3ccccc3c2n1CC(C)(C)O` [resiquimod] (10 µM) the same measures were 0.0727 and 113% (inactive).
In experiment [1], `Cc1ccc2c(c1)C(=O)[C@]1(O)CCN(c3ccccc3)C1=N2` (racemic) [blebbistatin-(+/-)] (10 µM) gave a morphology score of 0.464. Also, the SARS-CoV-2 infection rate in experiment [2] was 90.8% (inactive).
For `Cc1ccccc1N1CCN(S(=O)(=O)C[C@]23CC[C@H](C[C@@H]2NC(=O)[C@@H](N)CCS(C)(=O)=O)C3(C)C)CC1` (10 µM) the same measures were 0.049 and 95% (inactive).
For `O=C(CN1CCN(C(=O)c2ccco2)CC1)Nc1cc(C(F)(F)F)ccc1Cl` (10 µM) the same measures were 0.00654 and 103% (inactive).
Taken in the same sequence, the figures for `Clc1ccc(C(Cn2ccnc2)OCc2c(Cl)cccc2Cl)c(Cl)c1` (centres undefined) [isoconazole] (10 µM) were 0.222 and 104% (inactive).
The molecule `Cc1ccc(C(=O)Cn2c3c(sc2=N)CCCC3)cc1` [pifithrin-alpha] (10 µM) registered a morphology score in experiment [1] of -0.224. Besides, in experiment [2], the SARS-CoV-2 infection rate was 108% (inactive).
Consider `O=C1c2ccccc2-c2n[nH]c3cccc1c23` [pyrazolanthrone] (10 µM), for which the morphology score in experiment [1] is 0.0961. Also, the SARS-CoV-2 infection rate in experiment [2] is 106% (inactive).
In turn, `CCCCCCCCCCCCCCCCOP(=O)([O-])OCC[N+](C)(C)C` [miltefosine] (0.833333 µM) registered a morphology score in experiment [1] of 0.182. In experiment [2], the SARS-CoV-2 infection rate was 94.5% (inactive).
For `COc1ccc(S(=O)(=O)N(C(C)=O)c2ccccc2/C=C/c2cc[n+]([O-])cc2)cc1` (10 µM), in experiment [1], the morphology score is -0.108. Moreover, the SARS-CoV-2 infection rate in experiment [2] is 93.5% (inactive).
In experiment [1], `Cc1cc(C#N)cc(C)c1Oc1nc(Nc2ccc(C#N)cc2)nc(N)c1Br` [etravirine] (10 µM) showed a morphology score of 0.364. In experiment [2], the SARS-CoV-2 infection rate was 98% (inactive).
On to `CN(C)Cc1c(C(=O)NCCOc2ccc(C(=O)NO)cc2)oc2ccccc12` (10 µM), for which, in experiment [1], the morphology score was -0.197. The SARS-CoV-2 infection rate in experiment [2] was 96.5% (inactive).
Taken in the same sequence, the figures for `Nc1nc(-c2ccc(Cl)c(Cl)c2)c(-c2ccncc2)s1` (10 µM) were 0.37 and 99.5% (inactive).
Taken in the same sequence, the figures for `O=C(C1CC1)N1CC[C@@H](Cc2n[nH]c(=O)n2-c2ccc(-c3ccc4occc4c3)cc2)C1` (10 µM) were 0.269 and 90.5% (inactive).
